Among the data in PubChem BioAssay AID720553 (National Center for Advancing Translational Sciences (NCATS), 2013) are activity change values, retold here.

Hit rate of the full screen: of about 340,000 compounds, about 3,300 (0.97%) were called active.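 How the source made its calls: active means maximum activity change below -70%; inconclusive means maximum activity change from -70% to -50%; inactive means maximum activity change above -50%.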 Only a selection was taken, and actives are over-represented in it overall.
On the % scale 0 is the no-effect control and ±100 the full control effect.

This test deals with Potassium voltage-gated channel subfamily H member 2, brain isoform KCNH2 3.1 (human). Briefly: qHTS for Inhibitors of KCHN2 3.1: Mutant qHTS. The note with it: U2OS KCNH2 3.1, thallium flux FluxOr; active compounds read low. In short, it runs like this:
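Virally transduced U2OS (3.1 isoform, 4 h infection in dark at RT) → overnight 37 C → FluxOr + Red40 in HBSS/HEPES, 45 min → stimulation buffer, 2 min kinetic read → rate constant vs DMSO controls.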
For orientation: In qHTS, concentration-response curves come from the screen itself.
As for `COc1ccc(C(=O)N2CCC(C(=O)Nc3ccc(C)cc3)CC2)cc1`, the activity change was -27% (inactive).

With `CCCCCCNC(=O)O[C@H]1CN(C(=O)OC(C)C)N(C(=O)OC(C)C)[C@@H]2CN(S(=O)(=O)c3ccc(C)cc3)C[C@]12O`, the activity change was 0.662% (inactive).

With `COc1ccc(S(=O)(=O)N(C)C)cc1NC(=O)COC(=O)c1n[nH]c2ccccc12`, the activity change is 9.12% (inactive).

Take `CCOCCc1nn2c(=O)cc(CSCC(=O)Nc3cccc(C)c3C)nc2s1`: the activity change was 4.66% (inactive).

Take `COc1cc(NC(=O)c2ccccc2NS(=O)(=O)c2ccc(Cl)s2)cc(OC)c1`: the activity change was -9.39% (inactive).

In the case of `CCCc1nn2c(=O)cc(CSCC(=O)Nc3cccc(C)c3)nc2s1`, the activity change was -91.5% (active).

In the case of `CC(C)N=C1CCCC1C(=S)SSC(=S)C1CCCC1=NC(C)C` (configuration not stated), the activity change is 8.25% (inactive).

`CC1(C)Cc2cccc(OCC(=O)NCc3ccccc3)c2O1`: the activity change was 0.403% (inactive).

In the case of `O=C(N=C1SC2CS(=O)(=O)CC2N1Cc1ccccc1)c1ccccc1` (configuration not stated), the activity change is -10.6% (inactive).

For `COc1ccc2[nH]c(C)c(CCN(Cc3cccs3)C(=S)Nc3ccccc3OC)c2c1`, the activity change was -8.67% (inactive).

For the compound `COc1ccc(CCNC(=O)COC(=O)C2CC2C)cc1` (configuration not stated), the activity change was 5.06% (inactive).

As to `O=C(Nc1c(-c2ccccc2)nc2c(Br)cc(Br)cn12)c1ccco1`, the activity change is -72.2% (active).

On to `O=C(O)c1ccc(F)c(S(=O)(=O)Nc2ccccc2)c1`, for which the activity change is -0.905% (inactive).

With `CCOC(=O)C1(CCOc2ccccc2)CCN(Cc2ccc(C#CCCO)cc2)CC1`, the activity change was -7.38% (inactive).

Take `CC(C)Oc1ccc(CCc2n[nH]c(=S)n2Cc2ccccc2)cc1`: the activity change is 3.01% (inactive).

Turning to `CCOc1ccc(C2c3[nH]c4ccccc4c3CCN2Cc2cccn2-c2ncccn2)cc1` (configuration not stated), the activity change is -73.3% (active).

Turning to `NC(CSC(c1ccccc1)(c1ccccc1)c1ccc(-c2ccccc2)cc1)C(=O)O` (configuration not stated), the activity change is -0.906% (inactive).

As for `Cc1ccccc1S(=O)(=O)N1[C@@H](c2cccc(Cl)c2)C(C(=O)O)=CC[C@H]1c1ccc(Cl)cc1`, the activity change was 10% (inactive).

In the case of `COc1cccc(OC)c1C(=O)Nc1c(C(=O)N2CCN(c3ccccn3)CC2)oc2ccccc12`, the activity change was -4.91% (inactive).

Consider `CCOC(=O)Cn1c(-c2cccnc2Cl)nc2ccccc21`, for which the activity change was -86.5% (active).

Regarding `CN(C)/C=C(/C(=O)c1ccccc1Cl)S(C)(=O)=O`, the activity change was -180% (active).

As to `COc1ccc(CN2C(=O)C(CC(=O)NCCCCc3ccccc3)CC(C(=O)N3CCOCC3)=C2C)cc1` (configuration not stated), the activity change was -14.3% (inactive).

Consider `CNS(=O)(=O)c1ccc2c(c1)[nH]c(=S)n2C`, for which the activity change was 9.63% (inactive).

Turning to `Cc1cc(OCC(=O)NCC(O)c2ccccc2)c2c(C)c(C)c(=O)oc2c1` (configuration not stated), the activity change was 29.5% (inactive).

For the compound `O=C(COc1ccc2c3c(c(=O)oc2c1)CCCC3)NCC(O)c1ccccc1` (configuration not stated), the activity change is 10.4% (inactive).

With `CC1=C(C(=O)N2CCOCC2)CC(CC(=O)NCc2ccco2)C(=O)N1Cc1ccc(F)cc1` (configuration not stated), the activity change was -24.5% (inactive).

For `CC(C)C(=O)Nc1cccc(NC(=O)c2ccc([N+](=O)[O-])cc2Cl)c1`, the activity change is 18.7% (inactive).

For `COc1cc(CN2CCC(n3nccc3NC(=O)CCCc3ccccc3)CC2)ccc1O`, the activity change was -32.8% (inactive).

Turning to `Cc1nc(N2CCOCC2)c2c(C)c(C(=O)Nc3ccc(C(F)(F)F)cc3)sc2n1`, the activity change was -41.2% (inactive).

With `Cc1ccc(OS(=O)Nc2cccc3nccnc23)cc1` (configuration not stated), the activity change is -73.2% (active).

`Cc1ccc(S(=O)(=O)N2C[C@@H](C)[C@]3(C2)[C@H](O)[C@H](OC(=O)NCc2ccccc2)C[C@H]2C(=O)N(c4ccccc4)C(=O)[C@H]23)cc1`: the activity change is 5.25% (inactive).

`COc1ccc(S(=O)(=O)N2CCN(CC(=O)N3CCNC3=O)CC2)cc1OC`: the activity change was 12.9% (inactive).

For `COc1cc(-c2nnc(NC(=O)CS(=O)(=O)c3ccc(Cl)cc3)o2)cc(OC)c1OC`, the activity change was 3.81% (inactive).

Take `CCOc1ccc(S(=O)(=O)NCCC(=O)NNC(=O)c2ccc(F)cc2)cc1`: the activity change was 7.87% (inactive).

With `CC(=O)c1ccc(OCC(=O)N(C)C2CCS(=O)(=O)C2)cc1` (configuration not stated), the activity change was -6.59% (inactive).

Take `CCn1c(-c2cccnc2Cl)nc2cc(C)c(C)cc21`: the activity change was 1.97% (inactive).

With `CCN(C(=O)COC(=O)Cc1c(F)cccc1Cl)c1c(N)n(Cc2ccccc2)c(=O)[nH]c1=O`, the activity change is -102% (active).

With `Nc1cc(=O)c2[nH]cnc2[nH]1`, the activity change was 4.52% (inactive).

Regarding `O=C(Nc1sc2c(c1C(=O)O)CCC2)c1ccccc1F`, the activity change is -113% (active).

On to `COc1cc2ccc(C(C)=O)c(O)c2cc1OC`, for which the activity change is 5.97% (inactive).

`COc1ccc(C(=O)C2CCCN(Cc3cccn3-c3ccccn3)C2)c(C)c1` (configuration not stated): the activity change is -108% (active).

Turning to `CCN(CC)C(=O)C1=C(C)N(Cc2ccc(C(C)(C)C)cc2)C(=O)C(CC(=O)NCc2cccc3ccccc23)C1` (configuration not stated), the activity change is -13.1% (inactive).

On to `CSc1nnc(CNC(=O)c2ccccc2)n1-c1ccc(F)cc1`, for which the activity change was -88.2% (active).

Consider `COc1cc(C(=O)N2CCN(C/C=C/c3ccccc3)CC2)cc(OC)c1C`, for which the activity change is -2.35% (inactive).

Regarding `Cc1cc(Nc2ccc(C)c(C)c2)n2ncnc2n1`, the activity change was 30.4% (inactive).

Turning to `CN(CCN1CCOCC1)Cc1nc(-c2ccc3c(c2)OCO3)no1`, the activity change was 3.94% (inactive).

As for `O=C(Nc1nncs1)c1ccccc1NS(=O)(=O)c1cccs1`, the activity change is -71.4% (active).

As for `O=C(Nc1ccc(F)c([N+](=O)[O-])c1)C1CC(=O)N(Cc2ccccc2)C1` (configuration not stated), the activity change was -5.91% (inactive).

For `COc1ccccc1C(=O)Nc1ccnn1C1CCN(Cc2cnn(C)c2)CC1`, the activity change is -32.4% (inactive).

In the case of `CC(C)Oc1ccc(CCc2nnc(SCC(=O)O)n2-c2ccccc2)cc1`, the activity change is -77.9% (active).

Turning to `Nc1nonc1-n1nnc(C(=O)N/N=C\c2ccncc2)c1CN1CCCCC1`, the activity change was -0.869% (inactive).

For `C[C@H]1NS(=O)(=O)c2cc(Cl)ccc2O[C@@H]1c1ccccc1`, the activity change is -5.74% (inactive).

For the compound `O=C(Nc1ccc(S(=O)(=O)N2CCCCCC2)cc1)c1c(F)cccc1F`, the activity change was -17.5% (inactive).

As to `COc1ccccc1NC(=O)C(CC(=O)O)Cc1cc(C)cc(C)c1` (configuration not stated), the activity change is 12.9% (inactive).

Take `C[C@@H]1CN([C@@H](C)CO)S(=O)(=O)c2ccc(-c3ccc(C(=O)N(C)C)cc3)cc2O[C@@H]1CN(C)Cc1ccccc1C(=O)O`: the activity change is -0.261% (inactive).

Take `O=C1c2ccccc2C(=O)N1CCCCCCN1C(=O)c2ccccc2C1=O`: the activity change was 6.18% (inactive).

Turning to `COc1cccc(N2CC(NS(=O)(=O)c3ccc(Cl)cc3)CC2=O)c1` (configuration not stated), the activity change was 25.6% (inactive).

`Cc1ccc([C@H]2C[C@H](O)[C@@H](n3cc(COC(=O)c4ccccc4)nn3)CN2CC2CCCCC2)cc1`: the activity change is 1.72% (inactive).

Consider `Cc1ccc(S(=O)(=O)NN=C2CC(C)(C)CC(=O)C2(C)C)cc1`, for which the activity change was -9.11% (inactive).

On to `CSc1ncnc2c1ncn2CCCNCC(C)c1ccccc1` (configuration not stated), for which the activity change is 6.46% (inactive).

On to `COc1ccc(C(=O)C2CCCN(S(=O)(=O)c3cccc(C)c3)C2)c(C)c1` (configuration not stated), for which the activity change was -2.34% (inactive).

Turning to `O=C(NC1CCN(Cc2ccccc2)CC1)c1ccc(Oc2cc(Cl)cc(Cl)c2)o1`, the activity change was -84.5% (active).

As to `N#Cc1cccc(Nc2c3c(nc4ccccc24)CCCC3)c1`, the activity change was -94.8% (active).

For the compound `COc1ccccc1C(=O)NC(=S)Nc1ccc(N2CCOCC2)cc1`, the activity change is 6.65% (inactive).

With `Cc1ccc(C(c2nnnn2CS(=O)(=O)c2ccc(C)cc2)N2CCC(C(N)=O)CC2)cc1` (configuration not stated), the activity change was 1.37% (inactive).

For the compound `N#CCCC(C#N)(c1cccnc1)N1CCOCC1` (configuration not stated), the activity change is 7.47% (inactive).

Consider `CC(C)CC1C(=O)N(Cc2cn(CC3CCCCC3)nn2)CCS(=O)(=O)N1Cc1ccc(-c2ccc(Cl)cc2)cc1` (configuration not stated), for which the activity change is 4.02% (inactive).

On to `C[C@H]1CN([C@@H](C)CO)C(=O)c2cc(C3=CCCCC3)cnc2O[C@@H]1CN(C)C(=O)Cc1ccccc1`, for which the activity change is -6.94% (inactive).

On to `O=C(NCCN1CCOCC1)c1ccc2c(c1)N(Cc1cccc(Cl)c1)C(=O)c1ccccc1S2(=O)=O`, for which the activity change is 17.1% (inactive).

In the case of `CCOC(=O)C1CCN(C(=O)COc2cc(C)c(Br)c(C)c2)CC1`, the activity change is -6.53% (inactive).

With `COc1ccc(SC[C@H](Cc2ccccc2)N2CCN(CCc3ccccc3)CCC2=O)cc1`, the activity change is -105% (active).

Regarding `CCOC(=O)c1c(S(=O)(=O)Nc2cccc(Cl)c2)c(C)n(C)c1C`, the activity change was -89.7% (active).

Regarding `O=S1(=O)CCN(C2CCCCCCCCCCC2)CC1`, the activity change is -0.635% (inactive).

For `Cc1sc2nc(-c3ccccc3F)oc(=O)c2c1C`, the activity change was 9.16% (inactive).

Regarding `O=C(CN1CCCCCC1)Nc1ccc(Cl)cc1F`, the activity change is 7.99% (inactive).

Take `COc1cccc(NC(=O)CN(C)C(C)C(=O)Nc2ccc(C#N)cc2)c1` (configuration not stated): the activity change is 3.52% (inactive).

Regarding `C#CCN(C[C@@H]1[C@@H](OC(=O)NC2CC2)[C@@H](OC(=O)NC2CC2)Cn2c(=O)ccc(=O)n21)S(=O)(=O)c1ccc(C)cc1`, the activity change is 0.102% (inactive).

Regarding `COc1ccc(NC(=O)CN(C)C(=O)c2cc(C)oc2C)cc1`, the activity change is -19.2% (inactive).

As to `COc1ccc(S(=O)(=O)N2CCC(C(=O)NCCC(=O)Nc3ccccc3OC)CC2)cc1`, the activity change is 7.34% (inactive).

For `C[C@@H]1CN([C@@H](C)CO)C(=O)c2cc(NS(C)(=O)=O)ccc2O[C@@H](C)CCCCO[C@H]1CN(C)C(=O)Nc1ccc2c(c1)OCO2`, the activity change was 11.4% (inactive).

For `O=C(c1ccc(OC2CCN(Cc3ccccn3)CC2)cc1)N1CCCCCC1`, the activity change is 10% (inactive).

For `Cc1ccc([C@H]2N[C@]3(CCCN(CC4CCCCC4)C3=O)[C@H]3C(=O)N(Cc4ccccc4)C(=O)[C@@H]23)cc1`, the activity change is -5.04% (inactive).
